# Assay results as given in publication PMC6602471.
# Over roughly 1,300 sequences, “log fluorescence intensity” has its median near 8.9; the highest 2% begin near 13. The list comes from a sample in which the highest values are over-represented; it also holds similar and randomly drawn sequences.
# Molecular target: T1, ELK1 (Homo sapiens, UniProt P19419 1-428)
# T1 sequence: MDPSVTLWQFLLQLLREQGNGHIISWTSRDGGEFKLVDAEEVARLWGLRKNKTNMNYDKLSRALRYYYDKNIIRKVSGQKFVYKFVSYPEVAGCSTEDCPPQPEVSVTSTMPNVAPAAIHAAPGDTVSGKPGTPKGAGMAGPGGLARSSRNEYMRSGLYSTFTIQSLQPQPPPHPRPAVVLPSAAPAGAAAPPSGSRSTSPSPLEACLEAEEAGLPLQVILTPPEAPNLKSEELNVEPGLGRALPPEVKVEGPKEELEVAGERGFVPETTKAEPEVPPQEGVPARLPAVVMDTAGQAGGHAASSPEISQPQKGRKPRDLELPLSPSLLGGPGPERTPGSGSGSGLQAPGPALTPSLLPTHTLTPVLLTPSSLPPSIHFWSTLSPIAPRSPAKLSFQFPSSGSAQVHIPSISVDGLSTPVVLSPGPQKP
# Assay: custom PBM; custom protein-binding microarray; buffer, salt, pH and temperature not stated; high values mean tight binding
# Details: dsDNA, one strand shown
row,Sequence,binding signal
1,CGGGAGTGTCGTAAACGTCGGATATCCGGTTCTTCTGTCTTGATTCGCTTGACGCTGCTG,12.1 log fluorescence intensity
2,CTGGGACTTGACCCAACTCTGCCACGTGGGCCGTTTGTCTTGATTCGCTTGACGCTGCTG,9.05 log fluorescence intensity
3,CTGGGATTTGACCCAACTCTGCCACGTGGGTCGTTTGTCTTGATTCGCTTGACGCTGCTG,9.02 log fluorescence intensity
4,CAGCATAGGACTTCTTCCCTGAAGCAATAGATAACCGTCTTGATTCGCTTGACGCTGCTG,8.97 log fluorescence intensity
5,TACTTACTTATATATGCGAATGCACATGAATAGACCGTCTTGATTCGCTTGACGCTGCTG,9.06 log fluorescence intensity
6,CAGCATAGGACTTCTTCCCTGAAGCAATTGATAACTGTCTTGATTCGCTTGACGCTGCTG,8.96 log fluorescence intensity
7,GATTAATTTCTGCCATTATTCGCACGTGCCATAACAGTCTTGATTCGCTTGACGCTGCTG,8.92 log fluorescence intensity
8,GGAAAAAGGCACAGGGTAACACCGGAAGTGGGCTTAGTCTTGATTCGCTTGACGCTGCTG,11 log fluorescence intensity
9,CGAAAGTGTCGTAAACGTCGGATATCCGGTTCTTCTGTCTTGATTCGCTTGACGCTGCTG,12.5 log fluorescence intensity
10,CGGAAGTGTCGTAAACGTCGGATATCCGGTTCTTCTGTCTTGATTCGCTTGACGCTGCTG,12.4 log fluorescence intensity
11,TAAAGGGAAGACGGTTGTGGTAGTTCCGGGTACTAAGTCTTGATTCGCTTGACGCTGCTG,11.3 log fluorescence intensity
12,GCTGCTGGGGTGCATACCCCACCGGATGTGACCCCGGTCTTGATTCGCTTGACGCTGCTG,9.94 log fluorescence intensity
13,CGGAAGTGTCGTAAACGTCGCATATCCGGTTCTTCTGTCTTGATTCGCTTGACGCTGCTG,11.6 log fluorescence intensity
14,CACAATTTTTACAGTAATGTAGCATGCGTAACTCCTGTCTTGATTCGCTTGACGCTGCTG,8.94 log fluorescence intensity
15,TCCGGTTACCAGCTCCACCCACTTCAGGCCTTGTAGGTCTTGATTCGCTTGACGCTGCTG,8.91 log fluorescence intensity
16,CACAATTTTTACAGTAATGTAGCACGCGTTACTCCTGTCTTGATTCGCTTGACGCTGCTG,9.11 log fluorescence intensity
17,CGGAAGTGTCGTAAACGTGGGATATCCGGTTCTTCTGTCTTGATTCGCTTGACGCTGCTG,11.4 log fluorescence intensity
18,TGTCGGGCAAGGGAATGTAGATCACGTGAATGAAAAGTCTTGATTCGCTTGACGCTGCTG,9.09 log fluorescence intensity
19,CTGGGACTTGACCCAACTCTGCCACGTGGGGCGTTTGTCTTGATTCGCTTGACGCTGCTG,8.94 log fluorescence intensity
20,CAGAAGTGTCGTAAACGTCGGATATCCGGTTCTTCTGTCTTGATTCGCTTGACGCTGCTG,12.6 log fluorescence intensity

row,Sequence,binding signal
1,GATTAATATCTGCCCTTATTCGCACGTGCCATAACAGTCTTGATTCGCTTGACGCTGCTG,8.95 log fluorescence intensity
2,TCCAGCTACCAGCTCCACCCACTTCAGGCCTTGTAGGTCTTGATTCGCTTGACGCTGCTG,8.99 log fluorescence intensity
3,CGGAAGTGTCGTAAACGACGGATATCCGGTTCTTCTGTCTTGATTCGCTTGACGCTGCTG,12.7 log fluorescence intensity
4,TACTGACTTATATATGCGAATGCACATGAATAGAACGTCTTGATTCGCTTGACGCTGCTG,8.92 log fluorescence intensity
5,CGGAAGTGTCGTAAACGTAGGATATCCGGTTCTTCTGTCTTGATTCGCTTGACGCTGCTG,11.8 log fluorescence intensity
6,CGGAAGTGTCGTAAACGTCGGATATCCGGGTCTTCTGTCTTGATTCGCTTGACGCTGCTG,11.9 log fluorescence intensity
7,CGGAAGTGTCGTAAACGTCGGATATCCGGTTCCTCTGTCTTGATTCGCTTGACGCTGCTG,12.5 log fluorescence intensity
8,TACTGACTAATATATGCGAATGCACATGAATAGACCGTCTTGATTCGCTTGACGCTGCTG,8.92 log fluorescence intensity
9,CCCAATTTTTACAGTAATGTAGCACGCGTAACTCCTGTCTTGATTCGCTTGACGCTGCTG,8.98 log fluorescence intensity
10,CGGAAGTGTCGAAAACGTCGGATATCCGGTTCTTCTGTCTTGATTCGCTTGACGCTGCTG,12.4 log fluorescence intensity
11,CGGAAGTGTCGTAAATGTCGGATATCCGGTTCTTCTGTCTTGATTCGCTTGACGCTGCTG,12.7 log fluorescence intensity
12,TCCGGCTACCAGCGCCACCCACTTCAGGCCTTGTAGGTCTTGATTCGCTTGACGCTGCTG,8.91 log fluorescence intensity
13,CTGGGACTTGACCTAACTCTGCCACGTGGGTCGTTTGTCTTGATTCGCTTGACGCTGCTG,8.92 log fluorescence intensity
14,GGAAAAAGGCCCGGGGTAACACCGGAAGTGGGCTTAGTCTTGATTCGCTTGACGCTGCTG,11.8 log fluorescence intensity
15,GGAAAAAGGCCCAGGGTAACCCCGGAAGTGGGCTTAGTCTTGATTCGCTTGACGCTGCTG,10.5 log fluorescence intensity
16,GCTCCTGCGGTGCATACCCCACCGGATGTGACCCCGGTCTTGATTCGCTTGACGCTGCTG,10.3 log fluorescence intensity
17,TAAAGGGAAGACGCTTGTGGTAGTTCCGGGTATTAAGTCTTGATTCGCTTGACGCTGCTG,11 log fluorescence intensity
18,GCTGCTGCGGTGCATACCCCACCGGATGTGACCTCGGTCTTGATTCGCTTGACGCTGCTG,10.1 log fluorescence intensity
19,CGGAAGTGTCGTAAACGTCGGATATCCGGTTCTTCCGTCTTGATTCGCTTGACGCTGCTG,13 log fluorescence intensity
20,ATGGGACTTGACCCAACTCTGCCACGTGGGTCGTTTGTCTTGATTCGCTTGACGCTGCTG,8.96 log fluorescence intensity
